Source: the supplement of paper PMC12819154, “High-throughput peptide-centric local stability assay extends protein–ligand identification to membrane proteins, tissues and bacteria” (Nature Structural & Molecular Biology, 2025)

Compound: Nc1ncnc2c1ncn2[C@@H]1O[C@H](COP(=O)(O)OP(=O)(O)OP(=O)(O)O)[C@@H](O)[C@H]1O [adenosine 5'-triphosphate]
Test: log2 fold change of tryptic peptide abundance, ligand vs vehicle (limited proteolysis) (log2 ratio); higher = more trypsin-susceptible (destabilized)
Conditions: ligand concentration: 5 mM; sample: E. coli desalted lysate; replicate design: treated before aliquoting
Method: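 HT-PELSA: desalted E. coli K-12 BW25113 lysate (with 12 mM MgCl2) incubated with 5 mM ATP (pH 7) or water for 30 min at 25 C, then a 4 min trypsin pulse at 22 C. Peptides were quantified by DIA-MS (4 replicates). Value is the peptide log2 fold change (treated/control); negative = stabilized. Scale: negative = ligand-stabilized region.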
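Also: lysate desalted by size exclusion to strip endogenous ATP, peptide intensities built from DIA-NN precursor signals, and peptides missing any value discarded before comparison.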

“UniProt P75968 (peptide sequence: HLIIKPLSR, peptide start residue: 102)” was tested. Which log2 fold change did it give?
Its log2 fold change is -1.04.

With “UniProt P14081 (peptide sequence: EHLLQLPER, peptide start residue: 159)” as the target, how does the log2 fold change read?
Its log2 fold change is -1.29.

For “UniProt P37624 (peptide sequence: LFHIPEAEIPAR, peptide start residue: 376)”, which log2 fold change is on record?
Its log2 fold change is -1.74.

How did the log2 fold change turn out when “UniProt P76542 (peptide sequence: VAEDWFATR, peptide start residue: 108)” was run?
The log2 fold change was -0.902.

With “UniProt P0AC00 (peptide sequence: RYYGGLVEY, peptide start residue: 332)” as the target, how does the log2 fold change read?
Its log2 fold change is -0.478.

With “UniProt P77766 (peptide sequence: LAQGGAVTR, peptide start residue: 133)” as the target, how does the log2 fold change read?
Its log2 fold change is -0.418.

How did the log2 fold change turn out when “UniProt P39274 (peptide sequence: FYINDKQGK, peptide start residue: 10)” was run?
The log2 fold change was 0.423.

Which log2 fold change does the source give for “UniProt P37749 (peptide sequence: YMSQDKIK, peptide start residue: 132)” here?
Its log2 fold change is -0.295.

Which log2 fold change does the source give for “UniProt P0ADZ7 (peptide sequence: DFVAAVLPK, peptide start residue: 96)” here?
The log2 fold change was -0.282.

With “UniProt P77252 (peptide sequence: DEPLTLLK, peptide start residue: 148)” as the target, how does the log2 fold change read?
The log2 fold change was 0.328.

With “UniProt P77302 (peptide sequence: KEEETALSCR, peptide start residue: 80)” as the target, how does the log2 fold change read?
The log2 fold change was -1.39.

Which log2 fold change does the source give for “UniProt P76206 (peptide sequence: FEFGPGVR, peptide start residue: 152)” here?
Its log2 fold change is 1.15.

How did the log2 fold change turn out when “UniProt P39325 (peptide sequence: STLYLPDTAKEELEK, peptide start residue: 298)” was run?
Its log2 fold change is -1.01.

Which log2 fold change does the source give for “UniProt P0AAG8 (peptide sequence: TQIGSLSGGNQQK, peptide start residue: 402)” here?
Its log2 fold change is 0.32.

How did the log2 fold change turn out when “UniProt P77485 (peptide sequence: GTVAVTSDAR, peptide start residue: 461)” was run?
The log2 fold change was -0.644.

Which log2 fold change does the source give for “UniProt P77756 (peptide sequence: HRAEIDVAR, peptide start residue: 39)” here?
The log2 fold change was -2.3.

For “UniProt P77376 (peptide sequence: VGLIGYGYASK, peptide start residue: 7)”, which log2 fold change is on record?
The log2 fold change was -1.01.

For “UniProt Q47622 (peptide sequence: KMNADDVVFTFQR, peptide start residue: 117)”, which log2 fold change is on record?
Its log2 fold change is 1.14.

With “UniProt P21893 (peptide sequence: DCNFPSK, peptide start residue: 181)” as the target, how does the log2 fold change read?
Its log2 fold change is -0.813.

With “UniProt P23305 (peptide sequence: DLGLAGASLR, peptide start residue: 115)” as the target, how does the log2 fold change read?
Its log2 fold change is 0.488.

Which log2 fold change does the source give for “UniProt P23538 (peptide sequence: QVKIEDVPQEQR, peptide start residue: 278)” here?
Its log2 fold change is -2.56.

For “UniProt P09169 (peptide sequence: MPYIGLTGSYR, peptide start residue: 198)”, which log2 fold change is on record?
The log2 fold change was 1.26.

“UniProt P32703 (peptide sequence: AATAEVAIVAIQK, peptide start residue: 440)” was tested. Which log2 fold change did it give?
The log2 fold change was 1.52.

Which log2 fold change does the source give for “UniProt P15047 (peptide sequence: IGMSAYGASK, peptide start residue: 139)” here?
Its log2 fold change is -1.47.

Which log2 fold change does the source give for “UniProt P05055 (peptide sequence: GDISEFAPR, peptide start residue: 546)” here?
Its log2 fold change is -0.643.

Which log2 fold change does the source give for “UniProt P27238 (peptide sequence: NKMTTEELAECLGVAK, peptide start residue: 6)” here?
Its log2 fold change is 0.577.

For “UniProt P37744 (peptide sequence: KGFIDVEQVRK, peptide start residue: 261)”, which log2 fold change is on record?
Its log2 fold change is -0.836.

“UniProt P39099 (peptide sequence: SRIATTEPGTK, peptide start residue: 330)” was tested. Which log2 fold change did it give?
Its log2 fold change is 0.877.

With “UniProt P76346 (peptide sequence: LHHANDTDSFSATNVH, peptide start residue: 250)” as the target, how does the log2 fold change read?
The log2 fold change was 0.288.

With “UniProt P28634 (peptide sequence: WRVTDAGFEVFALEPR, peptide start residue: 220)” as the target, how does the log2 fold change read?
Its log2 fold change is 0.789.

“UniProt P77265 (peptide sequence: QHPEFYLR, peptide start residue: 103)” was tested. Which log2 fold change did it give?
Its log2 fold change is -0.556.

For “UniProt P76257 (peptide sequence: GQPLVVEAGTGTGK, peptide start residue: 38)”, which log2 fold change is on record?
The log2 fold change was -0.82.

How did the log2 fold change turn out when “UniProt P77555 (peptide sequence: VEYYAER, peptide start residue: 49)” was run?
The log2 fold change was -0.74.

How did the log2 fold change turn out when “UniProt P33371 (peptide sequence: ICPELQNASR, peptide start residue: 49)” was run?
The log2 fold change was 0.883.

“UniProt P0AEH3 (peptide sequence: VGQQLMSK, peptide start residue: 91)” was tested. Which log2 fold change did it give?
Its log2 fold change is 0.523.

Which log2 fold change does the source give for “UniProt Q46851 (peptide sequence: YLNGIPQDSR, peptide start residue: 234)” here?
The log2 fold change was -0.438.

How did the log2 fold change turn out when “UniProt P24203 (peptide sequence: ILLTKTDVAGEAEKLHER, peptide start residue: 155)” was run?
Its log2 fold change is 1.26.

For “UniProt P22939 (peptide sequence: GLPTCHVK, peptide start residue: 97)”, which log2 fold change is on record?
The log2 fold change was 0.252.

Which log2 fold change does the source give for “UniProt P15031 (peptide sequence: TVFSVEAEIHPEPVSGRPMCLMR, peptide start residue: 233)” here?
The log2 fold change was 1.33.

Which log2 fold change does the source give for “UniProt P36771 (peptide sequence: AGLGVTARPVEMMSPDLR, peptide start residue: 231)” here?
Its log2 fold change is 0.543.
